{
  "source": "the supplement of paper PMC9950053",
  "note": "Where a name gives a salt, the structure may show the parent alone.",
  "data": [
    {"test_system": "Danio rerio larvae (5 dpf)", "assay": "combined optomotor response (time in upper well half, down vs up moving lines, periods 7-14) minus DMSO control (percentage points); higher = stronger optomotor response than DMSO larvae", "conditions": "10 µM; exposure time: 3 h pre-incubation + 3 h imaging", "values": [
      {"smiles": "Cc1cc(C2CCCCC2)n(O)c(=O)c1", "note": "[Ciclopirox]", "combined optomotor response": 5.45},
      {"smiles": "CCCCc1nc(Cl)c(CO)n1Cc1ccc(-c2ccccc2-c2nnn[nH]2)cc1", "note": "[Losartan potassium]", "combined optomotor response": -0.522},
      {"smiles": "CN(C)CCC[C@@]1(c2ccc(F)cc2)OCc2cc(C#N)ccc21", "note": "[Escitalopram oxalate]", "combined optomotor response": -0.7},
      {"smiles": "C=CC(=O)N1CCC[C@@H](n2nc(-c3ccc(Oc4ccccc4)cc3)c3c(N)ncnc32)C1", "note": "[Ibrutinib]", "combined optomotor response": 5.02}
    ]}
  ]
}
